# Assay results as given in ChEMBL document CHEMBL2218924, “A broad activity screen in support of a chemogenomic map for kinase signalling research and drug discovery” (Biochem J, 2013).
# Columns and labels:
# [1] = biological target: T1, Ephrin type-A receptor 3 (Homo sapiens) (UniProt P29320); conditions: at 10 µM
# T1 sequence (whole entry): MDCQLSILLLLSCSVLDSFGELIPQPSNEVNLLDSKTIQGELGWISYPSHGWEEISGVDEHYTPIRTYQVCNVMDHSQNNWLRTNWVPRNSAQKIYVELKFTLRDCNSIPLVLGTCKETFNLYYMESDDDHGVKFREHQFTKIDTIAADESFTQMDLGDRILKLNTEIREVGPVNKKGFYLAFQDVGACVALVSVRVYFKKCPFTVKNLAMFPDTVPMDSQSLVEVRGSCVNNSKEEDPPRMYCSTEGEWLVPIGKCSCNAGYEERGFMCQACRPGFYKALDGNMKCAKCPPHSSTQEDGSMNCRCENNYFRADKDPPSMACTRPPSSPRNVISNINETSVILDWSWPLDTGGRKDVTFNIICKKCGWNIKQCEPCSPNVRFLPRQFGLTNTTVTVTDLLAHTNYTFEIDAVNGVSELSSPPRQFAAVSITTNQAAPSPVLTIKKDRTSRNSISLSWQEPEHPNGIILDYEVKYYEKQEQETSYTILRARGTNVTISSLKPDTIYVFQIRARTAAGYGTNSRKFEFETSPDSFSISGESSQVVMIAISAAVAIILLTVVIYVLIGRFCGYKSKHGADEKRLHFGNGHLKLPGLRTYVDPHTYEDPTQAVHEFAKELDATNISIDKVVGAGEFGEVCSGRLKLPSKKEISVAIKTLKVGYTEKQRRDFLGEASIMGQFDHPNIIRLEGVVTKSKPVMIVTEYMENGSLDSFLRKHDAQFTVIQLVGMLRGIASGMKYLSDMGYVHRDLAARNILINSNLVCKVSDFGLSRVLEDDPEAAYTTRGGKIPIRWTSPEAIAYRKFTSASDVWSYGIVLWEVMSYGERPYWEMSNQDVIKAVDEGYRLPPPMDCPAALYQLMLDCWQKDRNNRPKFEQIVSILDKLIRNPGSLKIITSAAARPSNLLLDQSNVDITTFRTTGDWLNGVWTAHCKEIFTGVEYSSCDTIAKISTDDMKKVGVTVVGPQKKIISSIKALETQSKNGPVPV
# [2] = biological target: Ephrin type-A receptor 4 (Homo sapiens) (UniProt P54764); conditions: at 1 µM
# Ephrin type-A receptor 4 (Homo sapiens), sequence (P54764 whole entry): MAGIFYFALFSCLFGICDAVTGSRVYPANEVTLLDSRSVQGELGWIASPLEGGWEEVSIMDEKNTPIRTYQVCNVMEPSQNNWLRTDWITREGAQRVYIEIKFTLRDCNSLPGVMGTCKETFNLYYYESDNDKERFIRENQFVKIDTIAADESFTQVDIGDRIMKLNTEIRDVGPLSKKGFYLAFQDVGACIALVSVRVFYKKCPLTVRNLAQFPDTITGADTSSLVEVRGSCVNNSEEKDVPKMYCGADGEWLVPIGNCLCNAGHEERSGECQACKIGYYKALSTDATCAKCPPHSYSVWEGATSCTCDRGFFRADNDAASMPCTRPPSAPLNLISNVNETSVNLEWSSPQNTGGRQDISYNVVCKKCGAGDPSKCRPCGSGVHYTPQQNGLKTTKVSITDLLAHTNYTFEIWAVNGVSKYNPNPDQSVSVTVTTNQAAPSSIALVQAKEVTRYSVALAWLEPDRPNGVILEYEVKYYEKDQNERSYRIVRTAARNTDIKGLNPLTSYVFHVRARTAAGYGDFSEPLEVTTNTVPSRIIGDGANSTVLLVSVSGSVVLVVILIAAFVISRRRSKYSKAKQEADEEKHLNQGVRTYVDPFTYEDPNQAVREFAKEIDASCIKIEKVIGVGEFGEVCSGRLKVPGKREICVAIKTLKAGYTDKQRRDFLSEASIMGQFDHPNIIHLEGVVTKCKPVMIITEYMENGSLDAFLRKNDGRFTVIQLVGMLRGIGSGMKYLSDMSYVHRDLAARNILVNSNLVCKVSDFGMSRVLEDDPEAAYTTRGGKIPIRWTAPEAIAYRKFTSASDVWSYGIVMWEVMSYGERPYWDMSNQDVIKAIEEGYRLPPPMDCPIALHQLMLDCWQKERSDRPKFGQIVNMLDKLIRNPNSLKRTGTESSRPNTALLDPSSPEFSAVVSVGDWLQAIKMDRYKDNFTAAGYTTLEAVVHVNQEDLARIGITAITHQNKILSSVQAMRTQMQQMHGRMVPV
# [3] = biological target: Ephrin type-A receptor 4 (Homo sapiens) (UniProt P54764); conditions: at 10 µM
# [4] = biological target: Ephrin type-A receptor 5 (Homo sapiens) (UniProt P54756); conditions: at 1 µM
# Ephrin type-A receptor 5 (Homo sapiens), sequence (P54756 whole entry): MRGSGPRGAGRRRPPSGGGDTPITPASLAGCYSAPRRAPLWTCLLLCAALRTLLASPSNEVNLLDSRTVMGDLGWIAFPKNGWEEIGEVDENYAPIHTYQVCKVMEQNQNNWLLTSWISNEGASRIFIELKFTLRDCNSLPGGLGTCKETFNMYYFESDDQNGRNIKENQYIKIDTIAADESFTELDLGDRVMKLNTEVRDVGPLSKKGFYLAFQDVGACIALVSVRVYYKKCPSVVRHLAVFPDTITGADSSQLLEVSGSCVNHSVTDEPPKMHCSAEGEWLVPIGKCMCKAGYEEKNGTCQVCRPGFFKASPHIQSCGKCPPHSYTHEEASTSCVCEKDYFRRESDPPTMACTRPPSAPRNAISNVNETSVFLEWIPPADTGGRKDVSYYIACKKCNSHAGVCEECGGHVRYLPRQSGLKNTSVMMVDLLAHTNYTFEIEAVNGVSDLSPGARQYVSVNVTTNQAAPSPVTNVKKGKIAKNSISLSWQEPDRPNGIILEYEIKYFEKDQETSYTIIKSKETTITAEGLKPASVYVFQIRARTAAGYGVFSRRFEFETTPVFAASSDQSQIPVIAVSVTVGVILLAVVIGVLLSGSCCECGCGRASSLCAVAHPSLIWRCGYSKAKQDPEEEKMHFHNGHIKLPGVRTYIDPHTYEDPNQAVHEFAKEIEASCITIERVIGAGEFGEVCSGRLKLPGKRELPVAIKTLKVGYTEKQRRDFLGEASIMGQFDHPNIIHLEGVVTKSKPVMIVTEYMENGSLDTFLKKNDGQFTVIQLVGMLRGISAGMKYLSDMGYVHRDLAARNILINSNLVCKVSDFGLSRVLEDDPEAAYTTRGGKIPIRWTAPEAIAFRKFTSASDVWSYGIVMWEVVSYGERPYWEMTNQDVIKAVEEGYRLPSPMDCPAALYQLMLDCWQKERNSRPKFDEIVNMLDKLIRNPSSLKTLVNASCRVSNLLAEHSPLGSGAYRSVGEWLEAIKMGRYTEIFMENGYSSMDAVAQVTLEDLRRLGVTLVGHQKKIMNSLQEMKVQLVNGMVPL
# [5] = biological target: Ephrin type-A receptor 5 (Homo sapiens) (UniProt P54756); conditions: at 10 µM
# [6] = biological target: Ephrin type-A receptor 7 (Homo sapiens) (UniProt Q15375); conditions: at 1 µM
# Ephrin type-A receptor 7 (Homo sapiens), sequence (Q15375 28-998 limits assumed): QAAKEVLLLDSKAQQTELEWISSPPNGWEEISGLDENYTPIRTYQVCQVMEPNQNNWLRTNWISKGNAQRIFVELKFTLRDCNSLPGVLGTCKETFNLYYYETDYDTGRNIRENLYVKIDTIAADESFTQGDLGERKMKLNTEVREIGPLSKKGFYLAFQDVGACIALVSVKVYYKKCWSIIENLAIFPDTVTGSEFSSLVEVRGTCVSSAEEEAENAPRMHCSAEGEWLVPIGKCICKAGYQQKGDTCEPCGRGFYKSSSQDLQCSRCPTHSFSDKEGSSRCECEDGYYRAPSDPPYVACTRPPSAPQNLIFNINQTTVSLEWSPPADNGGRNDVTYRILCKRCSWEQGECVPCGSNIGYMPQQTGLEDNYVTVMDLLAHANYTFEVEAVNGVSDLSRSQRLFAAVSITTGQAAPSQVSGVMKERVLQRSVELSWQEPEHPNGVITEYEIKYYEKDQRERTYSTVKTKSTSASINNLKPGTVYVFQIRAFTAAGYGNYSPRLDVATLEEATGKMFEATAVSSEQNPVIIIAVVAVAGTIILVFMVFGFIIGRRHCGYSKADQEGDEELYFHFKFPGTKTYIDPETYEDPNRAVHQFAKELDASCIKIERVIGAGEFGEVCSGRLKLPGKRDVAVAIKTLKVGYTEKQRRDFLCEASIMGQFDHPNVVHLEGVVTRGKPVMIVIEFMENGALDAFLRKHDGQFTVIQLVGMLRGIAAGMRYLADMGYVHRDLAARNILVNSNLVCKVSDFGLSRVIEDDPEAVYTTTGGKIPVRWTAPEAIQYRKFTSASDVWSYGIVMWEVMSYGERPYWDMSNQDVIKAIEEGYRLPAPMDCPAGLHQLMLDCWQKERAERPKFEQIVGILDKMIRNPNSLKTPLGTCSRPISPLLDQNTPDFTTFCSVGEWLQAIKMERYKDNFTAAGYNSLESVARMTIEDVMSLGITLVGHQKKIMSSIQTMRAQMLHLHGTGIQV
# [7] = biological target: Ephrin type-A receptor 7 (Homo sapiens) (UniProt Q15375); conditions: at 10 µM
# [8] = biological target: T2, Ephrin type-A receptor 8 (Homo sapiens) (UniProt P29322); conditions: at 1 µM
# T2 sequence (whole entry): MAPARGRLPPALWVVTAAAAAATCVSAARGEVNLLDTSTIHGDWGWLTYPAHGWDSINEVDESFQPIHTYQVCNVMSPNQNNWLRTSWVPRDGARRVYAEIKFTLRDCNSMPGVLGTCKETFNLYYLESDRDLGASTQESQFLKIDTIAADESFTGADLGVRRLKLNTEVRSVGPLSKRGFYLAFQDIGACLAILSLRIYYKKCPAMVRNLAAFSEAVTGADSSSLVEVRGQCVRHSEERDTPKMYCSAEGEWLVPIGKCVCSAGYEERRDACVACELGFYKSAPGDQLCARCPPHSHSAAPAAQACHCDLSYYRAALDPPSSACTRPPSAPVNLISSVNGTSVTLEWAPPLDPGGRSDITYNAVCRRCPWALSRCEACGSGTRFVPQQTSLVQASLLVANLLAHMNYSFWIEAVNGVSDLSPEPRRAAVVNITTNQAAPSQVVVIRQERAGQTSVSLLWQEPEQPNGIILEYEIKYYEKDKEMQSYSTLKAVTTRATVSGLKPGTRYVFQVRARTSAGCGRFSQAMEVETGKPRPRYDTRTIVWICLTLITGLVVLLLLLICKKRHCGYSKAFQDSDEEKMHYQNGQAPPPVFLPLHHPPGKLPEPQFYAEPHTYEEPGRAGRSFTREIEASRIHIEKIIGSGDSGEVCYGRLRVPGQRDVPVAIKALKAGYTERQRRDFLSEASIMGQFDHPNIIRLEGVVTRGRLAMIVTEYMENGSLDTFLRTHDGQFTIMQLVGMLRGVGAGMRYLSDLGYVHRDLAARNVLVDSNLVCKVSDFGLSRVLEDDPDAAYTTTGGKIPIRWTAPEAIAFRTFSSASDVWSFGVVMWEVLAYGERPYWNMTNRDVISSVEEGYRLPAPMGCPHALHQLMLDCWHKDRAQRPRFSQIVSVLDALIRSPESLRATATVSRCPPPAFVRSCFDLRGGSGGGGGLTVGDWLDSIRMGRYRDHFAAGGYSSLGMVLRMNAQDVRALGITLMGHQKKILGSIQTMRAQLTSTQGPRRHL
# [9] = biological target: T3, Ephrin type-B receptor 1 (Homo sapiens) (UniProt P54762); conditions: at 1 µM
# T3 sequence (whole entry): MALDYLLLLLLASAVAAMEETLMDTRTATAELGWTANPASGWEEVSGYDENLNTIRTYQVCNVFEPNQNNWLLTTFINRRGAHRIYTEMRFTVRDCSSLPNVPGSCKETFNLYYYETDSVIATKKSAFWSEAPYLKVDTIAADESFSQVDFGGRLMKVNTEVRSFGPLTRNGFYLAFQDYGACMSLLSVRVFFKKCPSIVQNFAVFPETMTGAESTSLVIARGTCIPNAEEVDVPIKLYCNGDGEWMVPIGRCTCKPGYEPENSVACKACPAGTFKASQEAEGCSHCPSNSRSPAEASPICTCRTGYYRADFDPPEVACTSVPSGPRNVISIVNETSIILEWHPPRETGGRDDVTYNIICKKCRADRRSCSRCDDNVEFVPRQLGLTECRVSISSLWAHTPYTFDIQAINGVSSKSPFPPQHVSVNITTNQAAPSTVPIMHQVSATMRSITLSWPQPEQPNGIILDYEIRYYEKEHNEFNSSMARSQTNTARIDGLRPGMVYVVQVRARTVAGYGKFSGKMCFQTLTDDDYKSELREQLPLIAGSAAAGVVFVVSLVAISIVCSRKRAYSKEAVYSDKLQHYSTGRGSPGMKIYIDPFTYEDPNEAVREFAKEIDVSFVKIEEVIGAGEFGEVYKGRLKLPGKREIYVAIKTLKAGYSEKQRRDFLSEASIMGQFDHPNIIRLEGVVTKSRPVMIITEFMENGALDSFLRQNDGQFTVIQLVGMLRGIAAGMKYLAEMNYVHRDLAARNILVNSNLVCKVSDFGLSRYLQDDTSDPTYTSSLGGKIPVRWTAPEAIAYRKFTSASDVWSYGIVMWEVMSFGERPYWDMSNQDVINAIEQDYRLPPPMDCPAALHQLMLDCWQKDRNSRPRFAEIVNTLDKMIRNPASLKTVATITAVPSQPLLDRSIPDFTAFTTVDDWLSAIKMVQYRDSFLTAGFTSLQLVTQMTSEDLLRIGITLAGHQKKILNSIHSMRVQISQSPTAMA
compound,measurement,setting,value
CC[n+]1c(/C=C/N(C)c2ccccc2)n(-c2ccccc2)c2ccc(-c3nc4ccccc4s3)cc21,residual activity,[1],92%
same,residual activity,[2],106%
same,residual activity,[3],85%
same,residual activity,[4],120%
same,residual activity,[5],110%
same,residual activity,[6],108%
same,residual activity,[7],96%
same,residual activity,[8],114%
same,residual activity,[9],103%
